40 compounds from PubChem BioAssay can be followed below.

A number with no mark means an inactive call. No rule for the calls is given here.

The target in the test is Pantothenate synthetase (Mycobacterium tuberculosis (strain ATCC 25618 / H37Rv)) (UniProt P9WIL5). The experiment in a line: Coupled enzyme confirmation of inhibitors against recombinant Mtb PanC (AID 375).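 Also: 0% = full reaction with vehicle and 100% = no enzyme background.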 As to conditions: coupled enzyme assay; at 10 µM, stronger effect = higher value.
Chain of Pantothenate synthetase (Mycobacterium tuberculosis (strain ATCC 25618 / H37Rv)) (P9WIL5 whole entry, looked up): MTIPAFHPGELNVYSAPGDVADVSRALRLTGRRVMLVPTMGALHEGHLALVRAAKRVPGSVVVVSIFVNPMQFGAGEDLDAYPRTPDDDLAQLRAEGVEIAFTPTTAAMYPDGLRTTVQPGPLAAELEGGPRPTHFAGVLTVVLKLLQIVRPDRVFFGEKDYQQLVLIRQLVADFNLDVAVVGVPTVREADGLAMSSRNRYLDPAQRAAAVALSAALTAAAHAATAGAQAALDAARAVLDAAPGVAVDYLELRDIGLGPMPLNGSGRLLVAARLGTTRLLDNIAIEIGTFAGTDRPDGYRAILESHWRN
As a reminder, the inhibition is the change of the read-out against control, counted positive when it falls. As to `Cc1c(C(=O)OC2CCC(C)CC2)[nH]c2c1C(=O)CCC2` (stereo not given), the inhibition was 2%.
As to `Cn1c(=O)c2c(nc(SCC(=O)N3CCCc4ccccc43)n2C)n(C)c1=O`, the inhibition was 1%.
Consider `Cc1ccc2nc(NC(=O)C3CCCN(S(=O)(=O)c4cccc5nonc45)C3)sc2c1` (stereo not given), for which the inhibition is 1%.
Turning to `CCOc1ccccc1OCCCCN1CCCC1`, the inhibition is 9%.
Under `COc1ccc(S(=O)(=O)Nc2ccc(F)c(Cl)c2)cc1OC` stands 0%; under `CC(CCc1ccccc1)NC(=O)c1ccc(Br)o1` (stereo not given), 0%; under `COCCNc1nc(SCC(=O)N2CCN(c3ccccc3)CC2)nc2ccccc12`, 5%.
Turning to `COc1ccc2c(c1OC)C(=O)OC2Nn1cncn1` (stereo not given), the inhibition was 2%.
As to `O=C(NCc1cccs1)C1CC(=O)N(C2CCCC2)C1` (stereo not given), the inhibition was 2%.
Turning to `CCCNC(=O)c1ccccc1NC(=O)CN(c1ccccc1OCC)S(C)(=O)=O`, the inhibition was 0%.
As to `Cc1cccc(OCC(=O)Nc2cc(C)ccc2O)c1`, the inhibition was 0%.
The result for `CS(=O)(=O)C1=C(O)C(=O)N(c2ccccc2)C1c1ccccc1` (stereo not given) reads 5%; that for `COc1ccccc1NCN1C(=O)CCC1=O`, 3%.
For the compound `COc1ccc(CCn2c(C)cc(C(=O)CSc3nnnn3C)c2C)cc1`, the inhibition was 0%.
The result for `CCN(CC)C(=O)CSc1nc2ccc(NC(=O)CSc3nccn3C)cc2s1` reads 7%.
`COC(=O)CSc1nnc(-c2ccncc2)o1`: the inhibition is 0%.
The result for `Cc1ccccc1S(=O)(=O)Cc1ccc(C(=O)NCc2cccnc2)o1` reads 0%.
The result for `COC(=O)CCn1nnc(-c2ccc(C)cc2)n1` reads 1%.
As to `COc1ccc(Cn2c(=O)[nH]c3cc(C(=O)NCCCN4CCCC4)ccc3c2=O)cc1`, the inhibition is 5%.
In the case of `CCOC(=O)CSc1nnc2n1C(C)(C)Cc1ccccc1-2`, the inhibition is 3%.
In the case of `COc1ccc(Cc2nnc3n2N=C(c2cc4ccccc4o2)CS3)cc1OC`, the inhibition is 0%.
Regarding `CSC1=NCCN1C(=O)c1ccc(S(=O)(=O)N2CCCC2)cc1`, the inhibition is 0%.
In the case of `O=C(COc1nnnc2ccccc12)N1CCCc2ccccc21`, the inhibition is 0%.
For `CC(=O)Nc1ccc(OC(=O)c2cccnc2)cc1`, the inhibition is 0%.
Under `CCc1nnc(NC(=O)c2ccc(-c3cccc(C(F)(F)F)c3)o2)s1` stands 0%; under `Clc1ccc(OCc2nc(-c3ccccn3)no2)c(Br)c1`, 0%; under `CC(C)N1C(=O)C2C(C(=O)NC3CCCCC3)C3C=CC2(O3)C1C(=O)NC1CCCC1` (stereo not given), 0%.
Regarding `CCCOc1ccc(OCCSc2ncccn2)cc1`, the inhibition was 0%.
In the case of `CC1(C)CC(=O)C=C(NCCN2CCN(C(=O)Nc3ccccc3)CC2)C1`, the inhibition is 5%.
Under `CCn1c(SCC(=O)NCCc2ccc(Cl)cc2)nnc1-c1cccs1` stands 1%; under `Cc1ccccc1NC(=O)C1CCC(C)(C(=O)O)C1(C)C` (stereo not given), 0%; under `O=C(O)CSc1ccc2ccccc2n1`, 5%.
Under `Cc1cc(C)c2c(=O)n(CC(=O)N3CCC(Cc4ccccc4)CC3)sc2n1` stands 0%; under `O=C(c1cccc(C(=O)N2CCN(c3ccc(F)cc3)CC2)c1)N1CCN(c2ccc(F)cc2)CC1`, 10%; under `CCOc1ccccc1Nc1ncnc2ccccc12`, 6%.
`CCN(CC)c1ccc(-c2nn3c(-c4cccnc4)nnc3s2)cc1`: the inhibition was 4%.
The result for `CCOC(=O)N1CCC(NC(=O)Cc2ccc(-n3c(=O)[nH]c4ccccc4c3=O)cc2)CC1` reads 3%.
Turning to `Cc1ccc2cc(CN(Cc3ccc4c(c3)OCO4)Cc3nnnn3Cc3ccco3)c(=O)[nH]c2c1C`, the inhibition is 0%.
With `Cc1ncoc1C(=O)Nc1ccccc1C(N)=O`, the inhibition is 0%.
Regarding `CCOC(=O)COc1ccc(S(=O)(=O)Nc2ccc3c(c2)OCO3)cc1`, the inhibition is 2%.
